Test results: PubChem BioAssay (EPA / NIEHS)
Active and inactive are the calls of the source. How the source made its calls: active means hit-call score of the fitted dose curve at least 0.9, where 1 is the maximum; inactive means score below 0.9.

Legend:
[1] = read-out: Vascular cell adhesion molecule 1 (VCAM1), VCAM1 (gene 7412); test: BSK_hDFCGF_VCAM1: BioMAP Diversity Plus: hDFCGF Assay for Vascular cell adhesion molecule 1 (VCAM1) Biomarker Activity (AID 2283065); details: primary human foreskin fibroblasts; actives raise or lower the signal;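 on AC50: VCAM-1 protein level quantified by ELISA after 24 h chemical exposure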
How it was run: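 Measured after 24 h chemical treatment of primary human skin fibroblasts, VCAM-1 was detected by ELISA and concentration-response analysed in both directions versus DMSO vehicle.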

[2] = read-out: Plasminogen activator inhibitor-1 (PAI1), SERPINE1 (gene 5054); test: BSK_hDFCGF_PAI1: BioMAP Diversity Plus: hDFCGF Assay for Plasminogen activator inhibitor-1 (PAI1) Biomarker Activity (AID 2283066); details: primary human foreskin fibroblasts; actives raise or lower the signal
How it was run: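 ELISA readout of PAI-1 from primary human skin fibroblast cultures, 24 h after compound addition. Gain or loss of signal was fitted bidirectionally against DMSO baseline.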

[3] = read-out: Intercellular Adhesion Molecule 1 (ICAM1), ICAM1 (gene 3383); test: BSK_KF3CT_ICAM1: BioMAP Diversity Plus: KF3CT Assay for Intercellular Adhesion Molecule 1 (ICAM1) Biomarker Activity (AID 2283067); details: primary human keratinocytes with fibroblasts; actives raise or lower the signal
How it was run: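 Bidirectional curve fitting against a DMSO baseline was applied to ICAM-1 ELISA signal from primary human skin co-cultures harvested 24 h after treatment, with SRB staining of parallel wells for overt cytotoxicity.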

[4] = BSK_KF3CT_SRB: Viability Assessment in the BioMAP Diversity Plus: KF3CT Assay (AID 2283069); details: primary human keratinocytes with fibroblasts;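 further: total protein by sulforhodamine B staining as a cytotoxicity measure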
How it was run: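 Cytotoxicity was gauged by SRB staining (0.1% SRB, 10% TCA fixation, 560 nm) of parallel cultures at 24 h. The cells were primary human skin keratinocytes co-cultured with fibroblasts, and activity was fitted in both directions against DMSO.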

[5] = read-out: Interleukin-1 alpha (IL1a), IL1A (gene 3552); test: BSK_KF3CT_IL1a: BioMAP Diversity Plus: KF3CT Assay for Interleukin-1 alpha (IL1a) Biomarker Activity (AID 2283070); details: primary human keratinocytes with fibroblasts; actives raise or lower the signal
How it was run: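 IL-1a was detected by ELISA 24 h after chemical treatment of a co-culture of human skin keratinocytes and foreskin fibroblasts. Gain or loss of signal was fitted against the DMSO baseline.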

[6] = read-out: TIMP metallopeptidase inhibitor 2 (TIMP2), TIMP2 (gene 7077); test: BSK_KF3CT_TIMP2: BioMAP Diversity Plus: KF3CT Assay for TIMP metallopeptidase inhibitor 2 (TIMP2) Biomarker Activity (AID 2283071); details: primary human keratinocytes with fibroblasts; actives raise or lower the signal
How it was run: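 ELISA readout of TIMP-2 in keratinocyte plus foreskin fibroblast co-cultures (human skin primary cells), 24 h post-dose. Gain or loss of signal fitted relative to DMSO.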

[7] = read-out: Transforming growth factor beta 1 (TGFb1), TGFB1 (gene 7040); test: BSK_KF3CT_TGFb1: BioMAP Diversity Plus: KF3CT Assay for Transforming growth factor beta 1 (TGFb1) Biomarker Activity (AID 2283072); details: primary human keratinocytes with fibroblasts; actives raise or lower the signal
How it was run: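 Read-out: ELISA for TGF-b1 in keratinocyte/foreskin fibroblast human skin co-culture, 24 h after dosing; bidirectional curve fit vs DMSO baseline; gain or loss of signal scored.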

[8] = read-out: C-C motif chemokine 2 (Homo sapiens) (UniProt P13500); test: BSK_KF3CT_MCP1: BioMAP Diversity Plus: KF3CT Assay for Monocyte Chemoattractant Protein 1 (MCP1/CCL2) Biomarker Activity (AID 2283073); details: primary human keratinocytes with fibroblasts; actives raise or lower the signal
How it was run: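 Biomarker MCP-1 is measured by ELISA in primary human keratinocytes co-cultured with foreskin fibroblasts, 24 h after chemical treatment; DMSO serves as the negative control and activity baseline.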

[9] = read-out: Matrix Metallopeptidase 9 (MMP9), MMP9 (gene 4318); test: BSK_KF3CT_MMP9: BioMAP Diversity Plus: KF3CT Assay for Matrix Metallopeptidase 9 (MMP9) Biomarker Activity (AID 2283074); details: primary human keratinocytes with fibroblasts; actives raise or lower the signal;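 further: MMP9 protein level quantified by ELISA in the co-culture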
How it was run: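 MMP-9 quantified by ELISA after 24 h chemical treatment of primary human skin keratinocyte/fibroblast co-cultures; gain or loss fitted against DMSO, with parallel SRB staining (0.1% SRB, 560 nm) for overt cytotoxicity.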

[10] = read-out: urokinase plasminogen activator (uPA), PLAU (gene 5328); test: BSK_KF3CT_uPA: BioMAP Diversity Plus: KF3CT Assay for urokinase plasminogen activator (uPA) Biomarker Activity (AID 2283075); details: primary human keratinocytes with fibroblasts; actives raise or lower the signal
How it was run: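 ELISA read-out of uPA 24 h after dosing human skin keratinocytes co-cultured with foreskin fibroblasts. Signal change fitted both ways relative to DMSO; sulforhodamine B on parallel cultures marks overt cytotoxicity.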

[11] = read-out: CD40, CD40 (gene 958); test: BSK_LPS_CD40: BioMAP Diversity Plus: LPS Assay for CD40 Biomarker Activity (AID 2283076); details: primary human HUVEC with PBMC; actives raise or lower the signal
How it was run: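 Using a multiplexed primary human co-culture (umbilical vein endothelium plus PBMC), CD40 was read by ELISA 24 h after dosing, with cytotoxicity tracked by sulforhodamine B staining of parallel cultures and activity fitted bidirectionally versus DMSO.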

[12] = read-out: Interleukin-8 (IL8), CXCL8 (gene 3576); test: BSK_LPS_IL8: BioMAP Diversity Plus: LPS Assay for Interleukin-8 (IL8) Biomarker Activity (AID 2283078); details: primary human HUVEC with PBMC; actives raise or lower the signal
How it was run: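 In this LPS system, chemical-treated human umbilical vein endothelium/PBMC co-cultures were harvested at 24 h for IL-8 ELISA.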

[13] = BSK_LPS_SRB: Viability Assessment in the BioMAP Diversity Plus: LPS Assay (AID 2283079); details: primary human HUVEC with PBMC;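 further: total protein by sulforhodamine B absorbance as a cytotoxicity measure; measured one day after compound addition; fitted in both directions against DMSO so loss or gain of signal counts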
How it was run: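 Cytotoxicity endpoint in human endothelial–PBMC co-culture: 24 h exposure, then SRB (0.1%) staining, 560 nm read.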

[14] = read-out: Interleukin-1 alpha (IL1a), IL1A (gene 3552); test: BSK_LPS_IL1a: BioMAP Diversity Plus: LPS Assay for Interleukin-1 alpha (IL1a) Biomarker Activity (AID 2283080); details: primary human HUVEC with PBMC; actives raise or lower the signal
How it was run: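 Primary human HUVEC and PBMC co-culture stimulated with LPS is dosed and harvested at 24 h. Both increases and decreases in ELISA-measured IL-1a are scored relative to DMSO.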

[15] = read-out: Monocyte Chemoattractant Protein-1 (MCP1), CCL2 (gene 6347); test: BSK_LPS_MCP1: BioMAP Diversity Plus: LPS Assay for Monocyte Chemoattractant Protein-1 (MCP1) Biomarker Activity (AID 2283081); details: primary human HUVEC with PBMC; actives raise or lower the signal;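 on AC50: secreted MCP-1 protein quantified by ELISA in culture supernatant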
How it was run: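 Values derive from bidirectional fitting against DMSO of ELISA-measured MCP-1 in a human primary endothelial and mononuclear cell co-culture, 24 h after chemical addition under LPS activation.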

[16] = read-out: Macrophage colony-stimulating factor (MCSF), CSF1 (gene 1435); test: BSK_LPS_MCSF: BioMAP Diversity Plus: LPS Assay for Macrophage colony-stimulating factor (MCSF) Biomarker Activity (AID 2283083); details: primary human HUVEC with PBMC; actives raise or lower the signal
How it was run: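 Bidirectional fit versus DMSO of ELISA-measured M-CSF in co-cultured human umbilical vein endothelial cells and PBMC, sampled 24 h after dosing.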

[17] = read-out: Tissue Factor, F3 (gene 2152); test: BSK_LPS_TissueFactor: BioMAP Diversity Plus: LPS Assay for Tissue Factor Biomarker Activity (AID 2283084); details: primary human HUVEC with PBMC; actives raise or lower the signal
How it was run: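 Read-out: CD142 ELISA, 24 h. System: LPS-driven human endothelial/PBMC co-culture. Analysis: up- or down-signal fitted against DMSO.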

[18] = read-out: Interferon-gamma inducible Protein 10 (IP10), CXCL10 (gene 3627); test: BSK_KF3CT_IP10: BioMAP Diversity Plus: KF3CT Assay for Interferon-gamma inducible Protein 10 (IP10) Biomarker Activity (AID 2283068); details: primary human keratinocytes with fibroblasts; actives raise or lower the signal
How it was run: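 Signal is secreted/surface IP-10 by ELISA in a human primary skin co-culture of keratinocytes and foreskin fibroblasts, taken 24 h post-dosing; DMSO served as negative control.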

[19] = BSK_LPS_PGE2: BioMAP Diversity Plus: LPS Assay for Prostaglandin E2 (PGE2) Biomarker Activity (AID 2283082); details: primary human HUVEC with PBMC; actives raise or lower the signal;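 on AC50: secreted prostaglandin E2 measured by ELISA in LPS-stimulated co-culture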
How it was run: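 ELISA read-out of PGE2 from human umbilical vein endothelial cells co-cultured with peripheral blood mononuclear cells under LPS, 24 h post-dose. Gain or loss of signal scored relative to DMSO baseline.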

[20] = read-out: E-selectin (Homo sapiens) (UniProt P16581); test: BSK_LPS_Eselectin: BioMAP Diversity Plus: LPS Assay for Eselectin Biomarker Activity (AID 2283077); details: primary human HUVEC with PBMC; actives raise or lower the signal
How it was run: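 Dose chemical onto LPS-driven HUVEC/PBMC co-culture; after 24 h, run ELISA for E-selectin; fit up- and down-going responses relative to DMSO control.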

Measured: AC50

Sequence of E-selectin (Homo sapiens) (P16581 whole entry, looked up): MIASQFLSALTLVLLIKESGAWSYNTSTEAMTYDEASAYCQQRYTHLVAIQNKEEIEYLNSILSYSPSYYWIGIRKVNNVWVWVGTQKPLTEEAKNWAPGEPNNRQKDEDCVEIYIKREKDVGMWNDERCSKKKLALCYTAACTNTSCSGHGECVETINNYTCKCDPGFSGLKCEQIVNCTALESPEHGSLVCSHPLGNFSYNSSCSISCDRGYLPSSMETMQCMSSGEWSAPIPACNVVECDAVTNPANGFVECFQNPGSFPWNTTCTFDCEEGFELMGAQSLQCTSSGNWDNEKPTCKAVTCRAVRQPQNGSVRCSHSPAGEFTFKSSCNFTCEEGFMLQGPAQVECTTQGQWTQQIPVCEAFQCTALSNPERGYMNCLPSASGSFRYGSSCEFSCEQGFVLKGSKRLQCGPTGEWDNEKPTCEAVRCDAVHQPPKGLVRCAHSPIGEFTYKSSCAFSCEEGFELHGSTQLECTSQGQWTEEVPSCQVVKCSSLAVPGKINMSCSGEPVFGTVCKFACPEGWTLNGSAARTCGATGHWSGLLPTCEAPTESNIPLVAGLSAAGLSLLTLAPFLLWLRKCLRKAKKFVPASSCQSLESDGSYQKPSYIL

O=C1C2(Cl)C3(Cl)C4(Cl)C(Cl)(Cl)C5(Cl)C3(Cl)C1(Cl)C5(Cl)C24Cl (stereo unspecified)
active: [1] 4.35 µM | [2] 8.81 µM | [3] 33 µM | [4] 8.1 µM | [5] 22.9 µM | [6] 24.2 µM | [7] 6.14 µM | [8] 35.1 µM | [9] 8.52 µM | [10] 11.1 µM | [11] 7.66 µM | [12] 14.5 µM | [13] 6.4 µM | [14] 7.55 µM | [15] 10.7 µM | [16] 10.6 µM | [17] 12 µM

CCOC(=O)/C=C(C)/C=C/C[C@@H](C)CCCC(C)C
active: [1] 20.7 µM | [3] 34.5 µM | [18] 33.4 µM | [4] 33.8 µM | [5] 26.3 µM | [6] 27 µM | [7] 13.5 µM | [8] 7.27 µM | [10] 31.2 µM | [11] 20 µM | [13] 38.7 µM | [14] 33.3 µM | [15] 30.7 µM | [19] 10.1 µM | [16] 15.5 µM | [17] 29.2 µM

CC(C)(c1ccccc1)c1ccc(O)c(C(C)(C)c2ccccc2)c1
active: [1] 2.79 µM | [2] 3.74 µM | [3] 3.68 µM | [18] 3.1 µM | [4] 2.33 µM | [5] 4.02 µM | [6] 2.17 µM | [7] 2.83 µM | [8] 4.19 µM | [10] 2.85 µM | [11] 12.3 µM | [13] 12.7 µM | [14] 11.1 µM | [15] 10.1 µM | [16] 9.66 µM | [17] 12.6 µM
inactive: [19]

CC1(C)Cc2cccc(O)c2O1
not listed: [9] | [12] | [19]
inactive: all other assays above

CC(=O)C(Cl)C(=O)N(C)C (stereo unspecified)
active: [5] 13.9 µM | [11] 15.5 µM | [12] 13.6 µM | [14] 14.4 µM | [15] 27 µM | [19] 7.26 µM | [16] 11.8 µM | [17] 9.35 µM
not listed: [9] | [20]
inactive: all other assays above

Nc1ccc(-c2ccc(N)c(Cl)c2)cc1Cl
active: [13] 7.78 µM
not listed: [9] | [12] | [19] | [20]
inactive: all other assays above
